# Compound activity from PubChem BioAssay.
# TRHR agonist = qHTS for Small Molecule Agonists and Allosteric Enhancers of Human TRH Receptor: Primary Screen for Agonists; Thyrotropin-releasing hormone receptor (Homo sapiens), P34981; TRHR cells, calcium flux fluo-8, FDSS agonist mode; activation, % at 2 µM; hit rate 0.18% among 360,000; AID 493084, 2011
# Target sequence (P34981 whole entry, looked up): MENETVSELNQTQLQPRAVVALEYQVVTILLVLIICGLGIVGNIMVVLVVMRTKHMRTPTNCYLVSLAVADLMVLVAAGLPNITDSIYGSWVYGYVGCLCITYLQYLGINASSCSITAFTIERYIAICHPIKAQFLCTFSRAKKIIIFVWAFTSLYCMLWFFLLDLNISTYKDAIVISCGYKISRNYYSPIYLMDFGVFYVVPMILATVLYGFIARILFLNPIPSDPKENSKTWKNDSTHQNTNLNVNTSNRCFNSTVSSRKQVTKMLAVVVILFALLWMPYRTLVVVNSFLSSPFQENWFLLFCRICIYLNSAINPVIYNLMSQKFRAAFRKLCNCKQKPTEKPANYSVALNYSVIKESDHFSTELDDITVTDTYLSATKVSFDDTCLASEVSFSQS
#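 TRHR-expressing cells, plated overnight in medium with 10% serum, were loaded with fluo-8 calcium dye at room temperature. After a 10 s baseline, library compound was pin-added and calcium release was recorded kinetically (ex 480/em 530) as agonist response.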
# TRHR enhancer = qHTS for Small Molecule Agonists and Allosteric Enhancers of Human TRH Receptor: Primary Screen for Enhancers; Thyrotropin-releasing hormone receptor (Homo sapiens), P34981; TRHR cells, fluo-8 calcium fluorescence, EC20 TRH enhancement; enhancement, % at 2 µM; hit rate 0.66% among 360,000; AID 493056, 2011; in the data active means enhancement above about 30%
#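 Enhancer read-out: after compound pinning and an initial kinetic agonist-mode read, an EC20 of TRH (10 nM final) was injected and fluo-8 calcium signal (Ex 480/Em 530) followed at 1 s/cycle for 100 cycles in TRHR-expressing cells.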
# LDHA inh = qHTS assay for inhibitors of human lactate dehydrogenase | activity change, % (values are at about 110 or 230 µM) | purified LDHA, NADH/diaphorase-resazurin fluorescence; active compounds read low | hit rate 0.15% among 480,000; in the data active means activity change below about -30%
#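 Human LDH5 (2 nM) was incubated with 0.06 mM NADH and 0.2 mM pyruvate for 5 min at room temperature in Tris pH 7.4. Remaining NADH was coupled through diaphorase/resazurin, and resorufin fluorescence was read at 0 and 20 min.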
# D1 agonist = Allosteric Agonists of the Human D1 Dopamine Receptor: qHTS | HEK293 T-REx D1 cells, calcium flux, agonist mode | activation, % at 2 µM | hit rate 1% among 360,000 | AID 504660, 2011
#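 Inducible HEK293 T-REx D1 cells, force-coupled to calcium signalling, were plated at 4000 cells/well with tetracycline and held overnight at 30 C. After no-wash calcium dye loading, compound-evoked calcium rise over 180 s flagged agonists.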
# D1 potentiator = Potentiators of Human D1 Dopamine Receptor: qHTS; HEK293 TREx D1 cells, calcium flux, dopamine EC20 potentiation; potentiation, % at 10 µM; hit rate 0.036% among 360,000; AID 504651, 2011; in the data active means potentiation above about 30%
# D1 antag = Antagonist of Human D 1 Dopamine Receptor: qHTS | D(1A) dopamine receptor (Homo sapiens), P21728 | HEK293 TREx D1 cells, calcium flux, dopamine EC80; active compounds read low | activity change, negative = inhibition, % at 10 µM | hit rate 3.2% among 360,000 | AID 504652, 2011; in the data active means activity change below about -30%
#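 Allosteric or orthosteric antagonism assessed as attenuation of the calcium response to EC80 dopamine, added 180 s after compound, in induced HEK293 Trex D1 cells loaded with no-wash calcium dye.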
# Numbers stand for hits; – = inactive; · = not tested or not shown. Only some compounds are listed: those with a hit (about 3.6% of all), similar ones and a draw of the others. Unless noted, no stated cut-off is given here; in the data, active means activation above about 30%; inactive means the rest.
SMILES,TRHR agonist,TRHR enhancer,LDHA inh,D1 agonist,D1 potentiator,D1 antag
CC(=O)c1ccc(S(=O)(=O)Nc2ccc(-c3ccc(N4CCCCC4)nn3)cc2)cc1,–,31,–,–,–,–
Cc1ccc(CN2c3ccccc3-c3nc(SCC(=O)NCc4ccccc4)ncc3S2(=O)=O)cc1,–,–,–,–,–,–
COc1ccc(-c2nc(NC(=O)Cn3ccc(C(F)(F)F)n3)sc2C)cc1,–,–,–,–,–,-40
COc1ccc(C2/C(=C(/O)c3ccc(C)cc3)C(=O)C(=O)N2CCCN2CCOCC2)cc1 (stereo not given),–,–,–,–,37,–
Cc1ccc(CN2C(=O)c3oc4ccc(C)cc4c(=O)c3C2c2ccc(O)cc2)cc1 (stereo not given),–,–,–,–,–,–
NCCCCn1ccnc1,·,·,–,·,·,·
O=C(Nc1ccc(C(=O)NCC2CCN(Cc3ccccc3F)CC2)cc1)C1=CSCCO1,–,–,–,–,–,–
COc1ccc(C(=O)OCc2cc(=O)n3c(C)csc3n2)cc1F,–,–,–,–,–,–
CC(=O)Oc1ccc(Cl)cc1/C=C/c1cc(OC(C)=O)c2ccccc2n1,–,–,·,–,–,-63
O=C(CSc1nnc(-c2ccccc2Cl)o1)Nc1ccccn1,–,–,–,–,–,–
O=C(O)CCNS(=O)(=O)c1ccc(C(=O)/C=C/c2cccc(Cl)c2)cc1,·,·,–,·,·,·
CNc1cc(C)nc(N2CCOCC2)n1,–,–,–,–,–,–
N#CCCN(CCC#N)C(=O)CSc1ncc(-c2ccc(F)cc2)o1,·,·,–,·,·,·
CN(C(=O)CN1CCN(c2ccc([N+](=O)[O-])c3cnccc23)CC1)c1ccccc1,·,·,–,·,·,·
COc1cc(/C=C2/SC(=S)N(Cc3ccccc3)C2=O)ccc1O,39,–,–,102,–,–
CC(C)C(NC(=O)C1CC1)c1ccccc1 (stereo not given),·,·,–,·,·,·
COc1ccc(NC(=O)c2ccc(CN3CCc4ccccc4C3)cc2)c(OC)c1,–,–,–,–,–,-35
Cc1cccc(C)c1NC(=O)CNC(=O)c1ccccc1,–,–,–,–,·,-31.5
OC(c1cc(C(F)(F)F)nc2c(Cl)cc(Cl)cc12)C1CCCCN1 (stereo not given),–,–,–,32,–,–
O=C(NCCCN1CCc2ccccc2C1)Nc1ccc(Br)cc1,–,–,–,40.5,–,–
O=C(O)c1nnn(-c2ccc([N+](=O)[O-])cc2)c1-c1ccccc1,–,–,–,–,–,-42
NC(=O)C(=O)Nc1ccccc1C(=O)NCc1ccncc1,·,·,–,·,·,·
COc1cc(/C=N/N=C2\CC3CCC2(C)C3(C)C)ccc1O (stereo not given),–,–,–,–,–,-60
COc1ccc(C(CNC(=O)c2cccc(NS(=O)(=O)c3ccccc3)c2)N(C)C)cc1 (stereo not given),–,–,–,–,–,–
CCC(=O)NC(=S)Nc1ccc(NC(=O)c2ccco2)cc1,–,–,–,–,–,–
SMILES,TRHR agonist,TRHR enhancer,LDHA inh,D1 agonist,D1 potentiator,D1 antag
Nc1cc(C(=O)OCc2cccc(F)c2F)ccc1Cl,·,·,–,·,·,·
CC(C)OC(=O)c1cc(C(=O)O)c(C(=O)OC(C)C)cc1C(=O)O,·,·,–,·,·,·
CCN(CC)C(=O)C(C(=O)c1cccc([N+](=O)[O-])c1)n1cc(Cl)ccc1=O (stereo not given),–,–,–,–,–,-37
CCCSC1=N/C(=C/c2ccsc2)C(=O)N1c1ccccc1,–,–,–,–,–,-38.3
c1ccc(-c2nc(N3CCNCC3)nc3ccccc23)cc1,–,–,–,34,–,–
CC(=O)Nc1ccc(S(=O)(=O)NNC(=O)COc2ccc(C)cc2)cc1,–,–,–,–,–,-33.3
CCCCCOC(=O)C1=C(C)NC(=O)NC1c1ccccc1 (stereo not given),–,–,–,–,–,-36
CCOC(=O)c1ccccc1NC(=O)CN(c1ccccc1OCC)S(C)(=O)=O,–,–,–,–,–,–
Cc1ccccc1NC(=O)c1ccc(N(Cc2ccccc2)S(C)(=O)=O)cc1,–,36,–,–,–,–
CC(Cc1cccs1)N(Cc1ccccc1)C(=O)c1ccc(C#N)cc1 (stereo not given),·,·,–,·,·,·
CN(C)c1ccc(CNC(=O)c2cc3cc(S(=O)(=O)N4CCCCC4)ccc3n2C)cc1,–,–,–,–,–,–
Cc1cc(Br)ccc1NC(=O)CN(C)C(=O)CCSc1ccc(F)cc1,–,–,–,–,–,-35.1
Nc1[nH]n2c(=O)cc(-c3ccccc3)nc2c1N=Nc1ccc(S(N)(=O)=O)cc1,–,–,–,–,–,–
CC1(C)Cc2nc3sc4c(=O)n(Cc5ccccc5)cnc4c3cc2CS1,–,–,–,–,–,–
COc1ccc2c(C)cc(SCC(=O)N(C)C3CCCCC3)nc2c1,·,·,–,·,·,·
CCCCc1ccc(C(=O)Nc2ccc3nc(N4CCN(CC)CC4)cc(C)c3c2)cc1,–,–,–,–,–,-59
O=c1cc(CN2CCN(Cc3ccccc3)CC2)c2cc(Cl)c(O)cc2o1,·,·,–,·,·,·
CC(C)(C)c1ccc(-c2nc(C#N)c(NCCCn3ccnc3)o2)cc1,–,–,–,36.4,–,–
Cc1ccc(C(=O)CSc2nc3cccnc3n2C)cc1,–,–,–,–,–,-37.0
Cc1ccc(NC(=O)CCS(=O)(=O)c2ccc(Br)s2)cc1,–,–,–,–,–,-53
C=CCOc1ccc(Br)cc1CNC(C)(C)CO,–,–,–,–,–,-42
O=C(Nc1ccc(Oc2ccccc2)nc1)C1CCN(Cc2ccccc2)CC1,–,–,–,–,–,–
Cc1ccc(C)c(N2CCN(C(=O)CCNS(=O)(=O)c3ccc4c(c3)oc(=O)n4C)CC2)c1,–,–,–,–,–,-35
CCOc1ccc(CNS(=O)(=O)c2cc(CN3C(=O)c4cccnc4C3=O)ccc2OC)cc1,–,–,–,–,–,-54
O=S(=O)(c1ccc2ccccc2c1)n1nc(-c2ccco2)nc1NCc1cccc(Cl)c1,–,–,–,–,–,-41.6
CC(C)CCN(C(=O)CN(C)c1ccccc1)c1c(N)n(Cc2ccccc2)c(=O)[nH]c1=O,·,·,–,·,·,·
Cc1cc(N2CCCCC2)nc(NCc2ccccc2)n1,–,–,–,81.1,–,-50.3
